According to PubChem BioAssay (Tox21):
A number with no mark means an inactive call. Records with an inconclusive call do not appear. A call without a number means that no potency is given here. Calls of active or inactive are those of the source. Unless noted, calls come from the whole dose curve; as a rule, active = well fitted curve in the direction sought with a large enough effect in the repeat runs; inconclusive = weak or mixed curves; inactive = no such curve, though single readings can be large; an effect the other way counts as inactive or inconclusive.

Experiments:
[1] = qHTS assay to identify small molecule agonists of H2AX (AID 1224845; active = well fitted activation curve with a large enough effect in the signal ratio in the repeat runs, not every such curve was filed as active; the % refers to the signal ratio)
Method in brief: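 Phospho-H2AX Ser139 measured by HTRF (ex 320 nm; em 665 and 620 nm) after 24 hr antibody incubation. Compounds, 15 concentrations, 0.76% DMSO, were applied to CHO-K1 cells for 3hr at 37C before lysis.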

[2] = qHTS assay to identify small molecule agonists of the hypoxia (HIF-1) signaling pathway (AID 1224846; active = well fitted activation curve with a large enough effect in the signal ratio in the repeat runs, not every such curve was filed as active; the % refers to the signal ratio)
Method in brief: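 A low-serum medium (0.5% dialyzed FBS) holding 2,000 HRE-bla ME-180 cells per well is preincubated for 5 hrs, dosed with compounds by pintool, and kept a further 17 hrs at 37C, 5% CO2 before CCF4-AM FRET detection of beta-lactamase.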

[3] = qHTS assay to identify small molecule agonists of H2AX - cell viability counter screen (AID 1224847; calls by dose curve;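 note: wild-type CHO-K1 cells; top concentration of the series differs between compounds; nearly all actives have a fitted effect of over 30% in size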)
Method in brief: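 Cells plated first: CHO-K1, 1000 per well in 10% FBS medium, incubated overnight at 37C. Then 15-point compound titration added (final DMSO 0.76%) for 3 hr. Finally CellTiter-Glo added and luminescence read.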

[4] = qHTS assay to identify small molecule antagonists of the estrogen related receptor (ERR) signaling pathway from Tox21 library (AID 1224848); note: nearly all actives have a fitted effect of over 50% in size; note: potency is the fitted concentration of half-maximal effect
Method in brief: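 Reading was by luminescence 30 min after ONE-Glo addition. Before that, ERR cells at 2,000 per well had rested 6 h at 37 C/5% CO2 and then received pin-tooled compounds in DMSO for 18 h at 37 C.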

[5] = qHTS assay to identify small molecule agonists of the estrogen related receptor (ERR) signaling pathway from Tox21 library (AID 1224849; calls by dose curve; note: nearly all actives have a fitted effect of over 15% in size); conditions: ERR reporter cell line, ONE-Glo luciferase, 18 h; at 92.4 µM (top of the series) unless noted
Method in brief: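 Screening used an NTP-provided ERR luciferase cell line. Compounds in DMSO were added 6 h after seeding and left 18 h at 37 C before a 30 min ONE-Glo step and luminescence reading.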

[6] = qHTS RealTime-Glo MT Cell Viability Assay in HepG2 cells - 24 hour (AID 1224867); note: nearly all actives have a fitted effect of over 50% in size
Method in brief: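 Cells + NanoLuc/prosubstrate dispensed (600 cells/well) → 5 h at 37 C/5% CO2 → compounds in DMSO transferred → 40 h incubation at 37 C, luminescence read at 0, 8, 16, 24, 32, 40 h.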

[7] = A CellTox Green Cytotoxicity Assay to monitor cytotoxicity in HEK293 cells - 0 hour (AID 1224869); note: nearly all actives have a fitted effect of over 50% in size; note: potency is the fitted concentration of half-maximal effect
Method in brief: (§1)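 Fluorescence intensity, read at 0, 8, 16, 24, 32 and 40 h of compound treatment, reflected dye binding to DNA of dead HEK293 cells; compounds (23 nL, DMSO) were added 5 h after plating cells with reagent.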

[8] = qHTS RealTime-Glo MT Cell Viability Assay in HepG2 cells - 40 hour (AID 1224870); note: nearly all actives have a fitted effect of over 50% in size
Method in brief: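 Real-time viability: cells seeded at 600 per well together with NanoLuc and cell-permeant prosubstrate, compounds added after 5 h incubation. Luminescence tracked at 0, 8, 16, 24, 32 and 40 h of exposure.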

[9] = A CellTox Green Cytotoxicity Assay to monitor cytotoxicity in HEK293 cells - 40 hour (AID 1224871); note: nearly all actives have a fitted effect of over 45% in size; note: potency is the fitted concentration of half-maximal effect
Method in brief: as §1

[10] = qHTS RealTime-Glo MT Cell Viability Assay in HEK293 cells - 32 hour (AID 1224868); note: nearly all actives have a fitted effect of over 50% in size; note: potency is the fitted concentration of half-maximal effect
Method in brief: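 Tox21 10K qHTS, HEK293, 600 cells/well, RealTime-Glo reagent co-dispensed with cells; 5 h preincubation, compound by pintool, 37 C, luminescence at 0–40 h.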

Row | Structure (SMILES) | Potency [1] | Potency [2] | Potency [3] | Potency [4] | activity change, positive = activation [5] | Potency [6] | Potency [7] | Potency [8] | Potency [9] | Potency [10]
1 | COc1cc2nc(N(C)CCCNC(=O)C3CCCO3)nc(N)c2cc1OC (configuration not stated) | inactive | inactive | inactive | 9.44 µM (active) | -34.3% [at 42.5 µM] | inactive | inactive | inactive | inactive | 
2 | CCCCC/C=C\C/C=C\CCCCCCCC(=O)NC(C)c1ccccc1 (configuration not stated) | inactive | inactive | inactive | 18.8 µM (active) | -35.5% [at 42.5 µM] | inactive | inactive |  | inactive | inactive
3 | O=C(Nc1ccc(S(=O)(=O)N2CCOCC2)cc1)c1cc(Cl)ccc1NS(=O)(=O)c1ccc(Cl)s1 | inactive | inactive | inactive | inactive | -2.07% [at 42.5 µM] |  | 19 µM (active) | inactive | 21.3 µM (active) | inactive
4 | O=C(O)C(S)C(S)C(=O)O (configuration not stated) | inactive | inactive | inactive |  |  | inactive | inactive | inactive | inactive | inactive
5 | CCCCCCOC(=O)NC(=N)c1ccc(NCc2nc3cc(C(=O)N(CCC(=O)OCC)c4ccccn4)ccc3n2C)cc1 | inactive | inactive | inactive | 13.3 µM (active) | -64.4% [at 42.5 µM] |  | inactive | inactive | inactive | 10.7 µM (active)
6 | NCc1ccccc1Sc1ccccc1CO | inactive | inactive | inactive |  |  | inactive | inactive | inactive | inactive | inactive
7 | COc1ccc2cccc(CCNC(C)=O)c2c1 | inactive | inactive | inactive |  |  | inactive | inactive | inactive | inactive | inactive
8 | O=C1OC(=O)C2C3C=CC(C3)C12 (configuration not stated) | inactive | inactive | inactive |  |  | inactive | inactive | inactive | inactive | inactive
9 | CCCCC | inactive | inactive | inactive |  |  | inactive |  |  |  | inactive
10 | CN(C)c1ccc(CCO)cc1 | inactive | inactive | inactive |  |  | inactive | inactive | inactive | inactive | 30.7 µM (active)
11 | CC(=O)c1cccc([N+](=O)[O-])c1 | inactive | inactive | inactive |  |  | inactive | inactive | inactive | inactive | inactive
12 | COc1ccc(-c2nc3ccc(C4=NNC(=O)CC4C)cc3[nH]2)cc1 (configuration not stated) | inactive | inactive | inactive | inactive |  |  | inactive | inactive | inactive | 8.49 µM (active)
